This is a sample that favours compounds with a hit; in the whole collection about 7.3% have one here.
ELG1 genotoxic = induces genotoxicity in HEK293T cells with luciferase-tagged ELG1; HEK293T ELG1-luciferase reporter, luminescence, 16 h; Potency, µM (highest dose often 46 µM), for inactives: at the top dose activity change, positive = activation, most hits filed as activators; 1.3% of 330,000 active; AID 504466; further: % of control where 0% means no effect; nearly all actives have a fitted effect of over 60% in size
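Cells (2,000/well) expressing the ELG1-luciferase fusion are dosed by pin tool and kept 16 hr at 37 °C, 5% CO2. Signal comes from ONE-Glo luciferase reagent after 30 min at room temperature.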
NPC1 prom act = NPC1 promoter activation | Huh7 NPC1 promoter luciferase reporter, 24 h | Potency, µM (doses to about 9.22 µM), inactives show top-dose activation, most hits filed as activators | 2.4% of 320,000 active | AID 485313; further: % of control where 0% means no effect; nearly all actives have a fitted effect of over 60% in size
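Stable NPC1-promoter luciferase Huh7 line; cpd (DMSO) 24 h, 37 °C, 5% CO2; Amplite luciferase reagent 10 min RT; luminescence readout. qHTS format.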
SMN2 splice up = SMN2 splice variant enhancement | HEK293 SMN2-luciferase splicing reporter, luminescence, 30-36 h | 2.8% of 210,000 active | Potency, µM (doses to about 46.1 µM), without a hit: at the highest dose activity change, positive = activation, hits mostly activators; further: % of control where 0% means no effect; nearly all actives have a fitted effect of over 55% in size
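HEK293 cells carry an SMN2 minigene-luciferase reporter in which exon 7 inclusion puts luciferase in frame. Cells were seeded at 2000 cells/well, attached for 10-12 hours, then exposed to compounds for 30-36 hours at 37C before ONE-Glo luminescence.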
FLuc modulator = firefly luciferase modulation, counter-screen for miR-21 project | P08659 | purified FLuc, Km substrates, luminescence inhibition | Potency, µM (titrated, usually from 57.5 µM), for inactives: at the top dose activity change, negative = inhibition, usual class: inhibitors | 6.9% of 360,000 active | AID 588342;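 further: plate controls were vehicle for no effect and reference inhibitor for full effect; nearly all actives have a fitted effect of over 55% in size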
Target sequence (P08659 whole entry, looked up): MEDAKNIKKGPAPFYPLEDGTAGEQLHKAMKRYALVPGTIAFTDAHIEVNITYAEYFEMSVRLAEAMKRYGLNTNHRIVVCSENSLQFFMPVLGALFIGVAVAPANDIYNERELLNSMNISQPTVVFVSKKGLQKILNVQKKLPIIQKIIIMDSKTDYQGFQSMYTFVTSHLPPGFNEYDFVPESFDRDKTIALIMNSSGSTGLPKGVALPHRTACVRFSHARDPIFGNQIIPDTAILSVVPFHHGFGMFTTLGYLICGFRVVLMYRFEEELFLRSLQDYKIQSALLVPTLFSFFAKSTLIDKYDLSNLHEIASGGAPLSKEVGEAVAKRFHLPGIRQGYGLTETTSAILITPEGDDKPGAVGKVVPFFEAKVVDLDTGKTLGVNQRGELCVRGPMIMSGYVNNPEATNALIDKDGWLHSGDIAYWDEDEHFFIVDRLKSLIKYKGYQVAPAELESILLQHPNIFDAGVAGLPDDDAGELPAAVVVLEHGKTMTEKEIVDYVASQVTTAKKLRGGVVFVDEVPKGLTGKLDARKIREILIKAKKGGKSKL
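Purified P. pyralis luciferase (10nM final) with 10uM D-luciferin and 10uM ATP (Km levels) in 50mM Tris acetate pH 7.5, 10mM Mg acetate, 0.01% Tween-20, 0.05% BSA; qHTS 6-point titration, ~60 µM downward; luminescence read.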
KinaseGlo FLuc = Kinase-Glo luciferase inhibition (counter-screen); 0.28% of 200,000 active; Q27757; Kinase-Glo luciferase, ATP luminescence, 8 min; Potency, µM (doses to about 38.3 µM), without a hit: at the highest dose activity change, negative = inhibition, actives largely listed as inhibitors; further: on the % scale 0 is the no-effect control and ±100 the full control effect; nearly all actives have a fitted effect of over 60% in size
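Recombinant Kinase-Glo luciferase, 10 uM ATP (linear range), luciferin; imidazole pH 7.2 / KCl / MgCl2 / Tween / BSA buffer; 8 min RT; luminescence.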
Rab9 promoter act = activates the Rab9 promoter; 2.8% of 320,000 active; Potency, µM (doses to about 9.22 µM), without a hit: at the highest dose activation, negative = inhibition, actives largely listed as activators; Huh7 Rab9 promoter-luciferase reporter, luminescence, 24 h; further: % of control where 0% means no effect; nearly all actives have a fitted effect of over 60% in size
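Cells were plated at 1500 per well in reduced-serum medium with 10% FBS and left 2 h. Compound in DMSO was then added for 24 h at 37 °C. Reporter signal was read by luminescence after 10 min with luciferase detection reagent.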
Starred values were filed as active, the others as inactive; [ ] = remark or other dose. The call rests on the fitted dose curve; in most records, active means well fitted curve in the direction sought with a large enough effect; inconclusive means small, poorly fitted or top-dose-only effect, or another doubt; inactive means no such curve, though single readings can be large; an effect the other way counts as inactive or inconclusive. Potency means the concentration at half of the fitted maximal effect.

`COc1cc(N=c2ssnc2Cl)c(OC)cc1Cl` gave ELG1 genotoxic -2.8%, NPC1 prom act -1.0%, SMN2 splice up 0.0%, FLuc modulator 16.9µM*, KinaseGlo FLuc 10.8% and Rab9 promoter act 1.4%.
Screening COC(=O)c1sc2cccc(F)c2c1S(=O)(=O)N1CCN(c2cccc(C)c2)C(C)C1 (stereo unspecified) returned FLuc modulator -3.1%.
CCCCC(=O)Nc1cc([N+](=O)[O-])ccc1Cl was read as ELG1 genotoxic 0.1%, NPC1 prom act 1.0%, SMN2 splice up -1.5%, FLuc modulator -2.9%, KinaseGlo FLuc 6.9% and Rab9 promoter act -4.0%.
Screening O=C(Nc1cc2c(cc1Cl)OCCCO2)c1ccc(F)cc1 returned ELG1 genotoxic inconclusive, NPC1 prom act inconclusive, SMN2 splice up 7.94µM*, FLuc modulator 12µM*, KinaseGlo FLuc -5.5% and Rab9 promoter act 2.82µM*.
CCC(=O)N1CCc2cc(Br)cc(S(=O)(=O)N(C)c3ccc(OC)cc3OC)c21 was read as ELG1 genotoxic -18.0%, NPC1 prom act -4.2%, SMN2 splice up -10.0%, FLuc modulator -5.9%, KinaseGlo FLuc 1.7% and Rab9 promoter act 1.2%.
`O=C(N1CCOCC1)N1CCC(n2nnc3ccccc32)CC1` gave ELG1 genotoxic -0.2%, NPC1 prom act 0.2%, SMN2 splice up 13.0%, FLuc modulator -4.3%, KinaseGlo FLuc -3.6% and Rab9 promoter act -0.7%.
For O=C1CC(/C=C/c2cccnc2)=Nc2ccccc2N1 the results were ELG1 genotoxic -8.1%, NPC1 prom act 16.6%, SMN2 splice up -88.1%, FLuc modulator -18.5%, KinaseGlo FLuc inconclusive and Rab9 promoter act 16.7%.
For CCOC(=O)C1CCN(c2c(N3CCCC(C(=O)OCC)C3)c(=O)c2=O)CC1 (stereo unspecified) the results were ELG1 genotoxic -1.5%, NPC1 prom act 2.5%, SMN2 splice up inconclusive, FLuc modulator 8.8%, KinaseGlo FLuc 5.2% and Rab9 promoter act -8.0%.
Screening O=C(NCCC1=CCCCC1)C1CCN(c2nnc(-n3cccc3)s2)CC1 returned ELG1 genotoxic 0.9%, NPC1 prom act 0.5%, SMN2 splice up -11.1%, FLuc modulator -18.2%, KinaseGlo FLuc -1.6% and Rab9 promoter act 1.7%.
For Cc1cccc(C(=O)NCC2CCCO2)c1 (stereo unspecified) the results were ELG1 genotoxic 0.0%, NPC1 prom act -0.2%, SMN2 splice up 14.1%, FLuc modulator 3.3%, KinaseGlo FLuc -0.4% and Rab9 promoter act 1.5%.
Screening Cc1cc(C(=O)Nc2nnc(-c3ccccc3)s2)no1 returned ELG1 genotoxic 20.4%, NPC1 prom act 26.1%, SMN2 splice up -3.4%, FLuc modulator 26.9µM*, KinaseGlo FLuc 0.2% and Rab9 promoter act inconclusive.
For O=C(NCCc1cccs1)C1CC(c2ccccc2[N+](=O)[O-])=NO1 (stereo unspecified) the results were ELG1 genotoxic 15.0%, NPC1 prom act inconclusive, SMN2 splice up 24.0%, FLuc modulator 15.1µM*, KinaseGlo FLuc 0.5% and Rab9 promoter act inconclusive.
O=C(/C=C/Nc1ccc(Oc2ccccc2Cl)cc1)c1ccco1 was read as ELG1 genotoxic inconclusive, NPC1 prom act 3.55µM*, SMN2 splice up 15.8µM*, FLuc modulator 3.38µM*, KinaseGlo FLuc -4.4% and Rab9 promoter act 2.24µM*.
For CC(=C/c1ccc(C(C)C)cc1)/C=N/NC(=O)c1ccncc1 the results were ELG1 genotoxic 0.8%, NPC1 prom act 24.8%, SMN2 splice up 2.5%[1.84 µM], FLuc modulator 2.69µM*, KinaseGlo FLuc -2.1% and Rab9 promoter act 28.0%.
Cc1ccc(C(=O)OCC(=O)N2CCNC2=O)c(C)c1 was read as ELG1 genotoxic inconclusive, NPC1 prom act inconclusive, FLuc modulator 21.3µM* and Rab9 promoter act inconclusive.
Screening Cc1nc(Nc2ccc(S(N)(=O)=O)cc2)sc1-c1ccccc1 returned ELG1 genotoxic 16.6%, NPC1 prom act 27.7%, FLuc modulator 21.3µM* and Rab9 promoter act 17.0%.
CCOc1ccc(N=Cc2c(C)[nH]n(-c3nc4ccccc4[nH]3)c2=O)cc1 was read as ELG1 genotoxic 3.4%, NPC1 prom act 25.1%, SMN2 splice up 11.5%, FLuc modulator 8.49µM*, KinaseGlo FLuc 8.91µM* and Rab9 promoter act inconclusive.
Screening COc1cc(CNS(=O)(=O)CCl)cc(OC)c1OC returned ELG1 genotoxic 1.6%, NPC1 prom act 0.9%, FLuc modulator 1.7% and Rab9 promoter act -0.8%.
Screening COc1cccc(/C=N/N2C(=O)NC3(CCCCC3)C2=O)c1O returned ELG1 genotoxic 2.1%, NPC1 prom act 0.1%, SMN2 splice up -10.1%, FLuc modulator 13.5µM*, KinaseGlo FLuc -4.9% and Rab9 promoter act -3.2%.
`CCOC(=O)c1nn(-c2ccc3c(c2)OCCO3)cc1O` gave ELG1 genotoxic 8.2µM*, NPC1 prom act 2.82µM*, SMN2 splice up inconclusive, FLuc modulator 3.01µM*, KinaseGlo FLuc -10.2% and Rab9 promoter act 2.82µM*.
`Cc1cnc(NC(=O)CSc2nnc(COc3ccccc3)o2)s1` gave ELG1 genotoxic -0.8%, NPC1 prom act -2.5%, FLuc modulator 5.6% and Rab9 promoter act 0.3%.
Screening O=C(/C=C\c1ccc(-c2ccccc2)o1)c1ccccc1 returned ELG1 genotoxic inconclusive, NPC1 prom act inconclusive, SMN2 splice up inconclusive, FLuc modulator 6.01µM*, KinaseGlo FLuc -1.4% and Rab9 promoter act inconclusive.
For CCc1ccc(S(=O)(=O)Nc2cc3c(cc2C)n(C)c(=O)n3C)cc1 the results were ELG1 genotoxic inconclusive, NPC1 prom act -31.7%, FLuc modulator 2.7% and Rab9 promoter act -34.3%.
Cc1oc(C(C)(C)C)cc1C(=O)Nc1cccc(/C=C/C(=O)O)c1 was read as ELG1 genotoxic 10.2%, NPC1 prom act -3.0%, SMN2 splice up 0.1%, FLuc modulator 12µM*, KinaseGlo FLuc -2.2% and Rab9 promoter act -19.4%.
For Cc1cc(N/N=C/c2ccc(O)cc2)c2cccc(C)c2n1 the results were ELG1 genotoxic 12.9%, NPC1 prom act -0.6%, FLuc modulator inconclusive and Rab9 promoter act 5.7%.
For CCN1C(=O)c2cccc3c(NC(=O)c4ccc(OC)c(OC)c4)ccc1c23 the results were ELG1 genotoxic 14.6µM*, NPC1 prom act -2.7%, FLuc modulator 3.9%, KinaseGlo FLuc 3.9% and Rab9 promoter act -4.3%.
Screening C=C(C)C(=O)N1CC2(CC(c3cccc(NC(=O)COc4ccc(Cl)cc4)c3)=NO2)C[C@@H]1C(N)=O (stereo partly specified) returned ELG1 genotoxic -4.6%, NPC1 prom act 1.3%, FLuc modulator 12µM* and Rab9 promoter act -7.4%.
For COc1ccc(N/C=C\C(=O)c2ccc(C)cc2)cc1OC the results were ELG1 genotoxic inconclusive, NPC1 prom act inconclusive, SMN2 splice up 19.4%, FLuc modulator 5.36µM*, KinaseGlo FLuc 0.8% and Rab9 promoter act 3.55µM*.
For CCNc1ccc(-c2nc(-c3ccco3)no2)cc1[N+](=O)[O-] the results were FLuc modulator 15.1µM*.

Bioassay records as filed in PubChem BioAssay.
